Measured values taken from PubChem BioAssay AID697 (Columbia University Molecular Screening Center, 2007).
The campaign covered roughly 96,000 compounds. About 100 (0.1%) were called active.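 The calls were made as follows: active = activation at 2 µM above a set limit, the mean plus 5 SD (cut at about 37% in these data); inactive = the rest.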 The sample as a whole holds a higher share of actives than the screen did.

What follows are compounds tested against Tyrosine-protein phosphatase non-receptor type 22 (Homo sapiens) (UniProt Q9Y2R2) (assay: LYP phosphatase activators, primary screen, biochemical, DiFMUP fluorescence, 2 µM (AID 697)). Settings: recombinant LYP, at 2 µM, hits give high values, 0 = plate median, 100 = signal doubled.
Sequence of Tyrosine-protein phosphatase non-receptor type 22 (Homo sapiens) (Q9Y2R2 whole entry, looked up): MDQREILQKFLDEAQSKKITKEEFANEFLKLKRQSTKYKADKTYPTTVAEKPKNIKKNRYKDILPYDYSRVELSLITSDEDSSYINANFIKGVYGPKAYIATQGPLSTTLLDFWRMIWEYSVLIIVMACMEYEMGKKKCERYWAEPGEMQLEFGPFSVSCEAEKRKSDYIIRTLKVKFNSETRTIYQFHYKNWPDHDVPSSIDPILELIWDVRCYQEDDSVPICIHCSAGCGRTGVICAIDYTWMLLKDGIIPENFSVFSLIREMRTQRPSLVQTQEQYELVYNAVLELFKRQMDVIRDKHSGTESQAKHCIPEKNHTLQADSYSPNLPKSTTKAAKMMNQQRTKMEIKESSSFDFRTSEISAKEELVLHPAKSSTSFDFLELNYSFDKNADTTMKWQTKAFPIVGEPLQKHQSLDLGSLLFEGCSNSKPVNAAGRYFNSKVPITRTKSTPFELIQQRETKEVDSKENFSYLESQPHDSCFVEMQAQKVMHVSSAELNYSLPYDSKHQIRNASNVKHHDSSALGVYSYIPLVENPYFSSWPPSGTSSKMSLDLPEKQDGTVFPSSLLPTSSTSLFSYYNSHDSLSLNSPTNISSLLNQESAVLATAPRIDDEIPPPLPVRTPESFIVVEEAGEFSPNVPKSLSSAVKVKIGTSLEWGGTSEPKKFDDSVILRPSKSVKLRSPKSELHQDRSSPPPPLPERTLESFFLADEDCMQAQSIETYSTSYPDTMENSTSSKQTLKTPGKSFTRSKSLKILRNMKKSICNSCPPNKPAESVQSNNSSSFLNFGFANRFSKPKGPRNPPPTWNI

activation, inactive:
CCn1c(O)c2ccc(C(=O)N=NC(=O)c3cccnc3)cc2c1O 0.7%
C=CCN(C(=O)Nc1ccc2oc(C)nc2c1)c1ccccc1 -7.1%
Cc1cccc(C)c1OC(=O)CSc1nnc(-c2ccccc2)o1 1.3%
Cc1ccc(S(=O)(=O)NC(=O)COc2ccccc2C)cc1 -2.9%
COCCCNC(=O)C1CC(=O)N(CCc2ccccc2)C1 (stereo not given) 3.1%
O=C(CN1CCN(c2ccc(Cl)cc2)CC1)N1CCCC1 -12%
COc1ccc(N(CC(=O)N/N=C/c2cccc3c2OCCO3)S(=O)(=O)c2ccc(NC(C)=O)cc2)cc1 7.5%
CC1(C)OC(=O)N2CCc3ccccc3C21C (stereo not given) -7.1%
COc1cc(C(=S)N2CCOCC2)cc(OC)c1OC(=O)c1cc([N+](=O)[O-])c(C)c([N+](=O)[O-])c1 7%
O=C(Nc1ccc2nc3n(c(=O)c2c1)CCCCC3)c1ccccc1Cl -2.7%
O=C1OC(c2ccc(Cl)cc2)=N/C1=C\c1cccnc1 7.7%
CCCc1nc2oc3c(OCC)ncnc3c2c2c1COC(C)(C)C2 -1.3%
Cc1ccc(S(=O)(=O)/N=C(\CN2CCOCC2)N2CCOCC2)cc1 -1.4%
N#Cc1ccccc1CN1C(=O)S/C(=C/c2cccn2-c2cccc(C(=O)O)c2)C1=O -30.2%
O=C(Nc1ccccc1)OCc1cn(-c2ccc(Cl)cc2)nn1 -1.5%
O=C(Nc1ccccc1F)c1cc(S(=O)(=O)N2CCCCC2)cs1 -4.2%
CCOC(=O)CNC(=O)CSc1nc2cccnc2n1CC -4.9%
FC(F)(F)c1nc2ccccc2nc1N/N=C/c1ccc(Cl)cc1 5.5%
CCCCNS(=O)(=O)c1ccc(S(=O)(=O)n2cnc3ccccc32)cc1 -10.5%
CN(C)C(=O)c1cc(Br)ccc1Cl -3.6%
COc1ccc(CCN(C(=O)COc2ccccc2)c2nc(-c3ccccc3)cs2)cc1OC -13.3%
COc1ccc(C(=O)Cc2cnn(-c3ccccc3)c2)c(O)c1 -3%
COC(=O)[C@@H](NC(=O)Nc1cc(Cl)ccc1C)C(C)C 8.5%
COc1ccccc1C(=O)N1CC2(C)CC1CC(C)(C)C2 (stereo not given) -6%
c1ccc(-c2nccc(-c3ccc(-n4cnc5ccccc54)cc3)n2)nc1 -36.4%
CO/N=C/c1ccc(N2CCN(C(=O)c3cccc(Cl)c3)CC2)c([N+](=O)[O-])c1 -0.2%
O=C(O)CSCc1ccc(C(=O)O)o1 -1.8%
CS(=O)(=O)N(CC(=O)N1CCN(Cc2ccccc2)CC1)c1ccc2c(c1)OCCO2 -3.3%
O=C(NN1C(=O)C2C3C=CC(C4CC34)C2C1=O)c1ccc(Cl)cc1 (stereo not given) 3.3%
COc1ccccc1CNS(=O)(=O)c1ccc(C)cc1 -13.5%
COC(=O)c1ccccc1NC(=O)Cc1ccccc1OC -0.7%
CCc1ccc(C(=O)CSc2nnc(C)c(=O)[nH]2)cc1 -2.7%
CCCCCCc1cc2cc(-c3nnc(-c4cccc(OC)c4)o3)c(=O)oc2cc1O -30.3%
CCOc1c2ccc(C(=O)NCc3ccc(OC(F)(F)F)cc3)cc2nn1C 10%
CCN(CC)C(=O)CSc1nc2ccccc2o1 8.6%
COCc1cc(C)nc2sc3c(=O)n(-c4cccc5ccccc45)nnc3c12 -7.5%
Cc1ccc(NS(=O)(=O)c2c(C)[nH]c(=O)[nH]c2=O)cc1C 0.8%
CCOC(=O)Cn1c(-c2cccnc2Cl)nc2ccccc21 15.2%
CC(C)NC(=O)c1ccccc1S(=O)c1ccccc1C#N (stereo not given) 4%
CC(C)C(=O)Nc1cccc(NC(=S)NC(=O)C(c2ccccc2)c2ccccc2)c1 -14%
COc1cc(C(=S)N2CCOCC2)cc(OC)c1OC(=O)c1cc([N+](=O)[O-])cc([N+](=O)[O-])c1 -4.3%
FC(F)(F)c1cnc(Oc2ccccc2-c2nnc(-c3ccc(Cl)cc3)o2)c(Cl)c1 4.7%
N#CCSc1nc2ccc(N3CCOCC3)cc2c(=O)n1CCc1ccccc1 3.3%
COC(=O)c1ccccc1Sc1c(/C=N/OCc2ccc(Cl)cc2)c(C(F)(F)F)nn1C -3.5%
COc1ccc(NC(=O)C2C3C=CC(C3)C2C(=O)NCc2ccccn2)c(OC)c1 (stereo not given) -5%
O=C(CCN1CCc2ccccc2C(O)(c2ccccc2)C1)c1ccc2c(c1)OCCO2 (stereo not given) -5.7%
O=C(COC(=O)c1ccccc1SCC(=O)NC1CCCCC1)NC1CCCCC1 -5.6%
CC(C)CC(=O)N1CCC(O)(CS(=O)(=O)Cc2ccccc2)CC1 -3.4%
O=C1CC(C(F)(F)C(F)(F)C(F)(F)C(F)(F)F)=Nc2ccccc2N1 1.9%
Cc1noc(C)c1CSCC(=O)Nc1nc2ccc(Oc3ccccc3)cc2s1 1.8%
O=C(Cn1c(-c2cscn2)nc2ccccc21)Nc1ccc(Cl)cc1 3%
O=C(Nc1ccc2c(c1)CCC2)c1cccc(S(=O)(=O)N2CCN(c3ccc(F)cc3)CC2)c1 -11.2%
O=C(CSCc1ccc([N+](=O)[O-])cc1)Nc1cccc(C(=O)Nc2ccccc2C(=O)O)c1 1.6%
O=C(/C=C/c1cccs1)c1cc(Cl)ccc1OC(=O)N1CCOCC1 2.4%
Cc1cc(-c2cccs2)nc(-n2cccc2)n1 3.4%
Cc1ccc(-c2nc3ccccc3[nH]2)cc1NC(=O)c1sc2ccccc2c1Cl -22.6%
Cc1ccc(C(=O)N/C(=C/C=C/c2ccccc2)C(=O)NCc2ccco2)cc1 -2.3%
COc1cc(/C=C2/C(=O)ON=C2C)ccc1OCc1ccccc1F 6.2%
CC(C)C(=O)Nc1ccc2c(c1)oc1ccccc12 -1.6%
CCOc1c(Br)cc(/C=C2\C(=O)N(CCC#N)N=C2C)cc1OC -0.1%
